What all share (test): NCI-60 one-dose screen, 48 h (100 = growth as untreated, 0 = no growth, -100 = all killed)
Common to all, as to conditions: 10 µM unless noted

Assay [1] deals with RPMI-8226 leukemia.
The test system of assay [2] is OVCAR-8 ovarian.
The test system of assay [3] is OVCAR-5 ovarian.
Assay [4] deals with OVCAR-4 ovarian.
For assay [5], the system named is SK-OV-3 ovarian.
Assay [6] relates to IGROV1 ovarian.
Assay [7] has as its system OVCAR-3 ovarian.
Assay [8] concerns HS 578T breast.
Assay [9] deals with NCI/ADR-RES ovarian.
Assay [10] relates to T-47D breast.
The test system of assay [11] is BT-549 breast.
For assay [12], the system named is MDA-MB-435 melanoma.
Assay [13] relates to SW-620 colon.
In assay [14] the test system is MCF7 breast.
The test system of assay [15] is HCT-116 colon.
Assay [16] has as its system HCC-2998 colon.
In assay [17] the test system is KM12 colon.

This is part of a sample that, as a whole, favours compounds with a hit. Of some 83,000 tested, about 20% had one in any assay.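 Plates (96-well) were seeded with cells, treated with compound at one concentration, and incubated for 48 hours before percent growth was determined.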 A number with no mark means an inactive call. Calls of active or inactive are those of the source. Rule for the calls: active = growth percent below 10; inactive = the rest.

As to `Brc1ccc2[nH]cc(-c3nc(-c4c[nH]c5ccncc45)cs3)c2c1`, the growth in assay [1] is -23.4% (active); in assay [2], -64.5% (active); in assay [3] it was 38.9%; in [4], -77.8% (active); in assay [5], 87.6%; in [6], -86.5% (active). The growth in [7] was -91.6% (active); in [8], -48.4% (active); in assay [9], 14.1%; in assay [10], -48.3% (active); in assay [11] it was 87.8%; in [12], -90.8% (active). Moreover, the growth in [13] was -76.7% (active); in [14], -63.3% (active); in assay [15], -93.7% (active); in assay [16], -79.3% (active); in assay [17], -81.9% (active).

With `COc1nc2ccccc2cc1-c1nc2c(cnn2-c2ccc(Br)cc2)c(=O)[nH]1`, the growth is 20.7% in [1]; 27.7% in [2]; 44.1% in assay [3]; 57.3% in [4]; 15.1% in assay [5]; 41.8% in [6]. Besides, the growth in [7] is -34.2% (active); in [8], 23%; in assay [9], 4.99% (active); in [10], 24.2%; in assay [11], 50%; in assay [12], -74.8% (active). Besides, the growth in [13] is 19.5%; in assay [14] it was 22.1%; in [15] it was 23.1%; in assay [16], 51.1%; in assay [17], 18.3%.

In the case of `Cc1nc2ccccc2n1CC1C(=O)NC(=O)NC1=O`, the growth in assay [1] was 115%; in assay [2], 105%; in assay [3] it was 103%; in assay [4], 107%; in assay [5] it was 107%; in [6] it was 106%. For the same compound, the growth in [7] is 119%; in assay [8], 110%; in assay [9], 99.3%; in [10], 107%; in assay [11], 121%; in assay [12], 101%. Further, the growth in assay [13] was 108%; in assay [14] it was 100%; in assay [15] it was 104%; in [16], 127%; in [17], 103%.

Turning to `O=[N+]([O-])c1ccc(Cl)c(-c2cc(CCCCO)on2)c1`, the growth in assay [1] is 105%; in [2] it was 105%; in assay [3] it was 101%; in assay [4], 97.4%; in assay [5] it was 113%; in assay [6], 105%. Moreover, the growth in assay [7] is 111%; in [8] it was 99.7%; in assay [10] it was 88.8%; in assay [11], 99.7%; in assay [12] it was 103%; in assay [13], 104%. Moreover, the growth in assay [14] is 100%; in [15], 105%; in assay [16], 108%; in assay [17] it was 104%.

As to `C[C@H](C(=O)Nc1ccc(S(N)(=O)=O)cc1)S(=O)(=O)c1ccccc1`, the growth was 110% in assay [1]; 99.1% in assay [2]; 111% in assay [3]; 105% in assay [4]; 106% in assay [5]; 98.9% in assay [6]. Moreover, the growth is 117% in [7]; 101% in [8]; 93.2% in assay [10]; 96.8% in assay [11]; 102% in assay [12]; 110% in assay [13]. For the same compound, the growth in assay [14] is 96.1%; in assay [15] it was 92.1%; in assay [16] it was 111%; in assay [17], 104%.

`CCOC(=O)c1c(C)oc2ncnc(N3CCN(C(=O)COc4ccc(C(C)(C)C)cc4)CC3)c12`: the growth in [1] is 44.9%; in [2], 81.5%; in assay [3] it was 96.8%; in assay [4], 74.4%; in assay [5], 85.4%; in assay [7], 98.4%. Also, the growth is 78.8% in [8]; 73.6% in [9]; 47.7% in [10]; 54.3% in assay [11]; 99.8% in assay [12]; 99.8% in assay [13]. Besides, the growth in assay [14] was 83%; in [15], 75.2%; in assay [16] it was 104%; in assay [17], 89.9%.

Consider `Cc1ccc(-c2nn(C)c(=O)c3noc(-c4ccc(C)cc4)c23)cc1`, for which the growth was 20.4% in [1]; 43.8% in assay [2]; 57.4% in assay [3]; 61.4% in assay [4]; 26.7% in [5]; 48.2% in assay [6]. Besides, the growth was 8.74% (active) in [7]; 28% in assay [8]; 24.2% in assay [10]; 30.8% in assay [11]; -5.41% (active) in assay [12]; 21.1% in [13]. For the same compound, the growth in assay [14] was 30%; in assay [15], 37.5%; in assay [16], 70.8%; in [17] it was 35.9%.

Consider `Clc1ccc(C(/C=C/c2sc(Cl)nc2Cl)=N/Nc2cc(Cl)cc(Cl)c2)cc1`, for which the growth was 98.1% in assay [1]; 104% in assay [2]; 104% in assay [3]; 100% in assay [4]; 98.9% in assay [5]; 89.7% in assay [6]. The growth in [7] was 103%; in [8], 98.3%; in assay [10], 98.2%; in assay [11], 115%; in [12], 101%; in assay [13] it was 106%. For the same compound, the growth was 100% in [14], 106% in assay [15], 112% in assay [16] and 105% in assay [17].

As to `C[C@]12CC[C@@H]3c4cc(OC(F)F)c(OS(N)(=O)=O)cc4CC[C@H]3[C@@H]1CC[C@@H]2OS(N)(=O)=O`, the growth was 39.3% in assay [1]; 46.2% in [2]; 94.9% in assay [3]; 76.1% in assay [4]; 44.7% in [5]; 16.2% in assay [7]. The growth in [8] is 5.84% (active); in assay [9] it was 11.3%; in [10], 43.4%; in [11], 62.7%; in assay [12], 42.8%; in assay [13], 22%. Also, the growth was 20.2% in [14], 20.3% in assay [15], 74.1% in [16] and 35.6% in assay [17].

Consider `C[N+]1=C(/C=C/c2ccc(O)c3ncccc23)C(C)(C)c2ccccc21`, for which the growth in assay [1] was 53.6%; in [2], 53.7%; in assay [3] it was 52.5%; in [4], 27.7%; in assay [5] it was 23%; in assay [6] it was 46%. Further, the growth was 83% in assay [7]; 49.2% in [8]; 14.6% in [9]; 23.7% in [10]; 81.2% in [11]; 59.6% in [12]. Also, the growth in [13] is 89%; in assay [14], 13.7%; in assay [15] it was 10.4%; in [16], 92%; in [17] it was 84.4%.

`COc1ccc2c(c1)c(-c1nn3cc(-c4cccs4)nc3s1)cn2C`: the growth in assay [1] was 68.8%; in assay [2] it was 85.3%; in assay [3], 66.5%; in [4], 70.6%; in assay [5], 84.8%; in [6], 52.9%. Besides, the growth in assay [7] is 96.4%; in [8], 45.1%; in assay [10], 43.6%; in assay [11], 101%; in assay [12], 87.6%; in assay [13], 82.3%. The growth is 60.4% in assay [14], 82.8% in [15], 98.9% in assay [16] and 70.4% in assay [17].

In the case of `O=c1[nH][n+](-c2ccc(Br)cc2)no1`, the growth is 56.6% in assay [1]; 55.7% in [2]; 74.7% in assay [3]; 57.9% in assay [4]; 82.3% in assay [5]; 58.8% in assay [7]. The growth was 97.7% in [8]; 73.9% in assay [9]; 28.1% in assay [10]; 83.1% in assay [11]; 22.6% in assay [12]; 36.8% in assay [13]. Further, the growth was 32.8% in [14], 79% in assay [15], 12.7% in assay [16] and 23.3% in assay [17].

As to `CN(C)c1ccc2nc3ccc(=[N+](C)C)c([N+](=O)[O-])c-3sc2c1`, the growth in assay [1] is 21.5%; in [2], 12.7%; in assay [3], -7.81% (active); in assay [4], 0.851% (active); in [5], 59.2%; in assay [7], -12.5% (active). Further, the growth in assay [8] was 37%; in [9], 7.62% (active); in [10], 10.3%; in assay [11], 40.5%; in [12], 41.9%; in [13] it was 24.4%. Further, the growth in assay [14] was 7.94% (active); in assay [15] it was 20.7%; in assay [16], 42.7%; in assay [17], 34.6%.

Regarding `CCc1nnc(NC(=O)c2nnn(-c3ccccc3)c2-c2ccco2)s1`, the growth in assay [1] is 91%; in [2] it was 103%; in assay [3], 101%; in [4], 80.3%; in assay [5], 82.3%; in assay [6], 103%. Further, the growth is 103% in assay [7]; 92.5% in [8]; 85% in assay [10]; 102% in assay [11]; 97.1% in [12]; 98.5% in [13]. Besides, the growth was 78.6% in assay [14], 64.2% in [15], 110% in assay [16] and 96.9% in assay [17].

Turning to `CC(=O)OC[C@H]1OC(Sc2sc(C(=O)c3ccc(C)cc3)c(N)c2-c2nc3ccccc3s2)[C@H](OC(C)=O)[C@@H](OC(C)=O)[C@@H]1OC(C)=O` (some centres undefined), the growth in assay [1] was 46.5%; in [2], 58.7%; in [3], 58.6%; in assay [4] it was -13.9% (active); in assay [5] it was 89.9%; in assay [6], 48.2%. For the same compound, the growth in assay [7] is 59.4%; in [8], 52.5%; in assay [9], 62.9%; in assay [10], 69.7%; in [11] it was 83.4%; in [12], 77.4%. Also, the growth in assay [13] is 53.4%; in assay [14], 73.6%; in assay [15] it was 39.3%; in [16], 94.2%; in assay [17], 80.6%.

For the compound `Cc1cc(=O)oc2cc(OC(=O)N3CCN(C)CC3)ccc12`, the growth was 108% in assay [1]; 103% in assay [2]; 98.7% in assay [3]; 104% in assay [4]; 110% in assay [5]; 110% in [6]. Also, the growth was 106% in [7]; 99.4% in assay [8]; 105% in [10]; 112% in assay [11]; 101% in assay [12]; 100% in [13]. Moreover, the growth is 89.6% in [14], 99.4% in assay [15], 110% in assay [16] and 101% in assay [17].

In the case of `CC1Cc2ccccc2N1NC(=O)c1ccc(Cl)c(S(N)(=O)=O)c1` (centres undefined), the growth was 101% in assay [1]; 104% in [2]; 105% in assay [3]; 98.7% in assay [4]; 98.4% in assay [5]; 98.6% in [6]. For the same compound, the growth in assay [7] was 119%; in assay [8] it was 107%; in assay [9], 101%; in assay [10], 100%; in assay [11], 92.1%; in assay [12], 102%. Besides, the growth was 105% in assay [13]; 92.2% in assay [14]; 98.2% in assay [15]; 96% in assay [16]; 107% in assay [17].

Turning to `CCCSc1nc2ccc(C)cc2cc1/C=[N+](\[O-])c1ccccc1`, the growth in assay [1] was 17.1%; in [2], 12.4%; in [3], 74.3%; in assay [4] it was 55%; in assay [5], 75.1%; in [6], 44.4%. Also, the growth in assay [7] was -12% (active); in assay [8] it was 48.6%; in assay [10] it was 56.6%; in assay [11] it was 42.1%; in assay [12] it was -24.1% (active); in assay [13], 22.7%. For the same compound, the growth in assay [14] was 21.8%; in [15] it was 9.07% (active); in assay [16], 98.2%; in [17], 25%.

These data come from PubChem BioAssay (NCI).
